Experiment [1] deals with T1, Aspartate--tRNA(Asp/Asn) ligase (Mycobacterium tuberculosis (strain ATCC 25618 / H37Rv)) (UniProt P9WFW3).
T1 sequence (whole entry): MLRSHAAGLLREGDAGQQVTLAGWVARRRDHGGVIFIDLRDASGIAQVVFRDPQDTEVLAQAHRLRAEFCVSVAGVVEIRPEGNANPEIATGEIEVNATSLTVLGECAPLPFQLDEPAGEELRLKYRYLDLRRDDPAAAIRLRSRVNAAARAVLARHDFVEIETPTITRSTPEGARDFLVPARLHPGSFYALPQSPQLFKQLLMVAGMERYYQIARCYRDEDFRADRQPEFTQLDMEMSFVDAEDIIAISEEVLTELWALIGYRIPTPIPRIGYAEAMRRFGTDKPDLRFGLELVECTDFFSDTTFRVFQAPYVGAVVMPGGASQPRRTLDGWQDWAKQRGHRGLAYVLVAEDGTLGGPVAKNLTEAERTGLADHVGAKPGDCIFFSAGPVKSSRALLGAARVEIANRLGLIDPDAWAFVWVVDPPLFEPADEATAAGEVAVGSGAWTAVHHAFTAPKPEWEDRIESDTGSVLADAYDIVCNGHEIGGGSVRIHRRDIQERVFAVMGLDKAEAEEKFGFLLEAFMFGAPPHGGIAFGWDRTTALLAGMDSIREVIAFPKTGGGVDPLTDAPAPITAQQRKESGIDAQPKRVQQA
As to the kind of experiment: Assay for Asp RNA synthetase-1 from Mycobacterium tuberculosis. Type of experiment: functional. More on the design: scale not given: direction of the effect not stated beside the values. The following applies: 30 µM.

For experiment [2], the target named is Shiga toxin 2 (Escherichia coli O157:H7) (UniProt P09385+P09386). The experiment in a line: E. coli 0.157:H7 Shiga Toxin SOP - stx2 screening assay. The following applies: 30 µM. Also on record: scale not given: direction of the effect not stated beside the values. Type of experiment: functional.

`O=C(CCc1cccnc1)N(Cc1ccsc1)CC1CCCO1` (centres undefined): the Percent Effect in experiment [1] is -1.24%; in experiment [2] it was -0.116%.
The matching figures for `Cc1noc(C(C)C)c1C(=O)NCCCOC(C)C`: 2.01% and -6.05%.
In the case of `Cn1ccc(CN2CCC(CO)CC2)cc1=O`, the Percent Effect in experiment [1] is -0.422%; in experiment [2], -5.61%.
Take `Cc1ccc(CN2C[C@@H]3COC[C@@H](NS(C)(=O)=O)[C@@H]3C2)o1`: the values for the Percent Effect in experiment [1] and in experiment [2] were 1.98% and -1.23%, respectively.
The matching figures for `Cc1nc(CSCCC(=O)NCc2cccnc2N(C)C)cs1`: 1.66% and -9.97%.
As for `Cc1cnn(C(C)C2CC2)c1NC(=O)c1cnccn1` (centres undefined), the results for the Percent Effect in experiment [1] and in experiment [2] were -3.45% and -3.84%, respectively.
As to `Cc1cc2n(n1)CC(CNCc1ccnc(-n3ccnc3C)c1)CN2` (centres undefined), the Percent Effect is -2.39% in experiment [1] and -3.5% in experiment [2].
For `Cc1cn(CC(=O)NC2CCN(S(C)(=O)=O)CC2)c2ccccc12`, the Percent Effect in experiment [1] was 2.86%; in experiment [2], -10.4%.
The corresponding values for `Fc1cnc(N2CCOCC3(CCCN(c4nncs4)C3)C2)nc1` (centres undefined) are -3.89% and 6.61%.
Regarding `O=C(c1cncc(Br)c1)N1CCC(O)(Cn2ccc3ccncc32)CC1`, the Percent Effect in experiment [1] was 3.38%; in experiment [2] it was -12.7%.
The matching figures for `CNc1cc(C2CCCN2Cc2ccccc2OCC(=O)O)ccn1` (centres undefined): 5.46% and 4.73%.
As to `Cc1cc(N(C)C)nc(C2(C)CCCN2C(=O)c2cnccn2)n1` (centres undefined), the Percent Effect in experiment [1] was 1.19%; in experiment [2], -0.274%.
As to `O=C(NCCOc1ccc(Cl)cc1)N1CCS(=O)(=O)CC1`, the Percent Effect in experiment [1] is -4.21%; in experiment [2] it was 5.32%.
In the case of `CCn1cc(C(=O)NCc2csc(Br)c2)cn1`, the Percent Effect is -3.16% in experiment [1] and 6.72% in experiment [2].
`Cc1cnn(CC2CCCCN2C(=O)c2cc(C(N)=O)cs2)c1` (centres undefined): the Percent Effect in experiment [1] was -2.6%; in experiment [2], 1.14%.
The corresponding values for `Cc1noc(CN2CCN(Cc3cccs3)CC2)n1` are -1.85% and 1.32%.
The corresponding values for `Cc1ccc(C(=O)N2C[C@@H]3COC[C@]3(COc3cccnc3)C2)cn1` are 2.55% and -13.2%.
With `O=C(Cc1ccccn1)N1CCN(CC2CC2)c2ncccc2C1`, the figures for the Percent Effect in experiment [1] and in experiment [2] were 5.6% and -12.7%, respectively.
The matching figures for `Cc1cccc(C(=O)NCCCN2CCN(c3ccccc3)CC2)c1`: 0.86% and -54%.
The matching figures for `COc1ncccc1CN1Cc2nnn(C)c2C(COCC2CC2)C1` (centres undefined): 4.09% and -10.1%.
Regarding `Cc1ccccc1CSc1nc(N)cc(N2C[C@H](O)[C@@H](N(C)C)C2)n1`, the Percent Effect in experiment [1] was 3.57%; in experiment [2] it was 14.8%.
As for `CC(C)NC(=O)N1CCC2(C1)CN(c1ccsc1)C(=O)CN2C` (centres undefined), the results for the Percent Effect in experiment [1] and in experiment [2] were 11.4% and -17.6%, respectively.
As to `CN(C)CC1CN(c2ccc(C#N)cn2)CCO1` (centres undefined), the results for the Percent Effect in experiment [1] and in experiment [2] were 0.899% and 22.4%, respectively.
On to `Cc1nc2cc(C(=O)N3CCCC(n4cncn4)C3)ccc2n1C` (centres undefined), for which the Percent Effect was -8.92% in experiment [1] and -28.5% in experiment [2].
The matching figures for `Cn1cnc2c1CCN(Cc1nc(COc3ccc(F)cc3)no1)C2`: 2.19% and 19%.
Consider `O=C(C1CCCCN1Cc1nc(-c2ccco2)no1)N1CCCC1` (centres undefined), for which the Percent Effect was 3.38% in experiment [1] and 27.5% in experiment [2].
The corresponding values for `Cc1ccc(CC(=O)N2CCCC(c3cc(C)[nH]n3)C2)cn1` (centres undefined) are -0.962% and -18.6%.
The matching figures for `Cc1cnn(CC2CN(Cc3cccc(C(=O)N(C)C)c3)CCO2)c1` (centres undefined): 2.43% and -24.4%.
The corresponding values for `CN1CCN(C(=O)c2cnc3c(cnn3C3CCCC3)c2)CC1` are -4% and -2.45%.
Consider `COCCC(=O)N1CCC(c2noc3nc(C)cc(C(F)(F)F)c23)CC1`, for which the results for the Percent Effect in experiment [1] and in experiment [2] were 1.68% and 8.3%, respectively.
On to `c1csc(-c2nc(CN3CCCC3Cn3cncn3)co2)c1` (centres undefined), for which the Percent Effect is 3.68% in experiment [1] and -0.336% in experiment [2].
Take `COc1cccc(OC)c1CN1CCC2(CC(Nc3ccncn3)C2)C1` (centres undefined): the Percent Effect in experiment [1] amounted to 3.04%; in experiment [2] it was 0.472%.
On to `Cc1csc(CNC(=O)Nc2cc(C(F)(F)F)c[nH]c2=O)n1`, for which the Percent Effect in experiment [1] is -5.12%; in experiment [2] it was 8.58%.
As for `COCCn1ccc(NC(=O)Nc2cccnc2)n1`, the results for the Percent Effect in experiment [1] and in experiment [2] were -2.04% and -43.4%, respectively.
For `CNC(=O)CN1CCC(NC(=O)N(C)Cc2cc(C)on2)CC1`, the Percent Effect in experiment [1] is -6.28%; in experiment [2], 19%.
The corresponding values for `COCC(=O)N1CCCn2c(CN3CCCCC3)nnc2C1` are 1.5% and -19.1%.
The matching figures for `Cc1ccccc1CN1CCN(Cc2nccn2C)CC1`: -1.8% and 13.3%.
The matching figures for `COc1ccc2nnc(CCCC(=O)NCCC3=CCCCC3)n2n1`: 0.319% and -54.6%.
Take `CCC1CN(CC(=O)N2CCC2)CCN1CCOC` (centres undefined): the figures for the Percent Effect in experiment [1] and in experiment [2] were 7.2% and 9.62%, respectively.
The corresponding values for `Cc1cc(-c2cnc(N3CCNC(=O)C3)nc2-c2cccnc2C)on1` are -4.46% and -9.56%.
As to `CN(C)CC1CN(c2ncnc3[nH]ccc23)CCO1` (centres undefined), the figures for the Percent Effect in experiment [1] and in experiment [2] were -0.0146% and -33.5%, respectively.
The matching figures for `CC(C)C1CN(c2ncccn2)CCC(=O)N1Cc1ccc(F)cc1` (centres undefined): 3.51% and 3.8%.
The corresponding values for `CCN1CCN(C2CCN(Cc3c(C)noc3C)CC2)C1=O` are -5.48% and -30.9%.
The corresponding values for `CC(NC(=O)N(C)Cc1ccncc1)c1nncn1C` (centres undefined) are -5.91% and -0.749%.
Consider `Cc1cc(C)n(CC2CCCCN2Cc2cscn2)n1` (centres undefined), for which the Percent Effect was -3.34% in experiment [1] and 25.2% in experiment [2].
On to `O=C(C1CC=CC1)N1CCC2(CC1)CN(Cc1ccccn1)CCO2`, for which the results for the Percent Effect in experiment [1] and in experiment [2] were -0.381% and 3.35%, respectively.
The matching figures for `O=C(NCCNc1ncccn1)N1CCSCC1`: -0.235% and 17.7%.

(Values after ChEMBL document CHEMBL3988442, “University of Dundee, Small-Polar-MMV Screening Library” (2021).)
